Active and inactive are the calls of the source.
What was measured:
Albumin (Bos taurus) = Albumin (Bos taurus) (UniProt P02769); test: bovine serum albumin binders on microarray, profiling panel, artefact control for SMM control protein annotation, biochemical, small-molecule microarray, Alexa647 label, 635/667 nm fluorescence (AID 1118); details: BSA-A647 binding, fluorescence 635 nm, higher = more signal;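 also: score merges 667 nm emission intensity and signal-to-noise per printed compound spot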
[1] = small-molecule microarray binders of probe aXIP, primary screen, biochemical, NeuroSMM set, 635/667 nm fluorescence (AID 1119); details: higher = more signal, called active from +8 up or from −8 down;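 also: probe is the protein aXip251-270 applied at 1 µg/mL to compound-printed slides; binding of probe to printed compounds measured as 667 nm fluorescence plus signal to noise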
[2] = small-molecule binders of probe aNOTCH3, primary screen, biochemical, small-molecule microarray, 635/667 nm fluorescence (AID 1120); details: higher = more signal;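 also: probe is a biotin-tagged antibody raised against NOTCH3 rather than NOTCH3 protein; score merges spot fluorescence near 667 nm with spot signal to noise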
[3] = small-molecule binders of probe aNOTCH2, primary screen, biochemical, small-molecule microarray, 635/667 nm fluorescence (AID 1121); details: higher = more signal;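 also: score merges feature fluorescence read at 667 nm with its signal to noise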
[4] = molecular target: Carbonic anhydrase 2 (Homo sapiens) (UniProt P00918); test: CAII small-molecule binders, profiling panel, biochemical, small-molecule microarray, Alexa647-labelled CAII (AID 1122); details: CAII-A647 binding fluorescence, higher = more signal
[5] = COS7 lysate on small-molecule microarray, probe aHis, 635 nm (AID 1123); details: COS7 cell lysate, fluorescence, higher = more signal;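 also: z-score combines 667nm fluorescence intensity with signal-to-noise per printed compound spot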
[6] = compound binding in COS7 lysate, probe aLAP1, primary screen, cell lysate, small-molecule microarray (AID 1124); details: probe aLAP1, fluorescence, higher = more signal;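 also: lysate comes from COS7 cells expressing LAP1 and is applied at 0.3 µg/mL; score merges spot fluorescence near 667 nm with signal-to-noise over triplicate slides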
Sam68 (KHDRBS1) = test: Sam68 small-molecule binders, primary screen, biochemical, small-molecule microarray, 635 nm fluorescence (AID 1125); details: small-molecule microarray binding, higher = more signal;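 also: score merges 667 nm channel intensity with signal to noise over triplicate slides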
[7] = test system: Chordin-like protein 2 (CHRDL2); test: CHRDL2 small-molecule binders, primary screen, biochemical, small-molecule microarray, 635 nm fluorescence (AID 1126); details: small-molecule microarray binding, fluorescence 635 nm; higher = more signal;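 also: printed compound slides probed with Chrdl2 protein at 4 µg/mL for 1 h at 4 C; score merges 667 nm emission intensity with signal to noise over three replicate slides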
[8] = molecular target: Concanavalin-A (Canavalia ensiformis) (UniProt P02866); test: ConA small-molecule binders, primary screen, artefact control for SMM control protein annotation, biochemical, small-molecule microarray, Alexa647 label, 635 nm (AID 1127); details: ConA-A647 binding fluorescence, higher = more signal;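 also: z combines 667 nm emission intensity with signal-to-noise across three replicate slides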
Chain of Concanavalin-A (Canavalia ensiformis) (P02866 whole entry, looked up): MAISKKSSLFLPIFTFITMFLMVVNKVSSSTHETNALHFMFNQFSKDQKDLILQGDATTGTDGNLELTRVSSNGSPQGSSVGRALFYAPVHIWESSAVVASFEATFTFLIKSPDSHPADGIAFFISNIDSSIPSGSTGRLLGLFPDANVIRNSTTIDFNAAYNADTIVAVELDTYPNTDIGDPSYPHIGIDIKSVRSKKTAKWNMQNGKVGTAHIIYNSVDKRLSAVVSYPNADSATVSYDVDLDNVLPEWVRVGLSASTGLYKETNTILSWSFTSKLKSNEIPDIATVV

Chain of Albumin (Bos taurus) (P02769 whole entry, looked up): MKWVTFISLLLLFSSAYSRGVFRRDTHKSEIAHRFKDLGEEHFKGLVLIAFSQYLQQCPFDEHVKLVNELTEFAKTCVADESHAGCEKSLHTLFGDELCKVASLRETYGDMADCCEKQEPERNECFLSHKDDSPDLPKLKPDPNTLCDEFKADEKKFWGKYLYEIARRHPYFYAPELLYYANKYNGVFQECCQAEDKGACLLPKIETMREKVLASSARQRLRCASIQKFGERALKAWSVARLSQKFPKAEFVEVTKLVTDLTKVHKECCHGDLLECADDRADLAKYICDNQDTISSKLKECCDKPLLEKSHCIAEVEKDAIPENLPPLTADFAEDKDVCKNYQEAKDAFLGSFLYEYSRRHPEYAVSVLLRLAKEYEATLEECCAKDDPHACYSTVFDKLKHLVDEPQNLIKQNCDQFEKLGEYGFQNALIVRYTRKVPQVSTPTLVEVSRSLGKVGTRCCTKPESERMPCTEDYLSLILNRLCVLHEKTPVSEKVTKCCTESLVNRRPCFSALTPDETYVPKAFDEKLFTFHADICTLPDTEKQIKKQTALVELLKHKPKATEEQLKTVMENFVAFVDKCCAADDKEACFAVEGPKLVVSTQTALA

Structure (SMILES) | composite z-score (Albumin (Bos taurus)) | composite Z-score [1] | composite z-score [2] | composite z-score [3] | composite z-score [4] | composite z-score [5] | composite z-score [6] | composite z-score (Sam68 (KHDRBS1)) | composite z-score [7] | composite z-score [8]
CCS[C@H]1[C@@H](C(=O)O)[C@H](c2ccc(C)cc2)N(S(=O)(=O)c2ccc(C)cc2)[C@@H]1CC | 0.804 | -0.0164 (inactive) | 0.372 | 0.0431 | 0.519 | 1.77 | 0.5 | 1.32 | -0.467 | 0.615
CC(C)NC(=O)[C@@]1(c2ccc([N+](=O)[O-])cc2)CC(=O)N(C2CCCCC2)[C@@H]1c1ccc(CO)cc1I | 0.0092 | 0.691 (inactive) | -0.0647 | 0.083 | 0.421 | 1.27 | 0.321 | 0.93 | -0.589 | 0.347
C=CCOC(=O)[C@H]1[C@@H]2C(=O)O[C@@H](c3ccccc3)[C@@H](c3ccccc3)N2[C@@H](c2ccc(OCCOC(=O)[C@H]3C[C@H]4C(=O)N[C@@H](CCCC[N+](C)(C)C)C(=O)N4[C@H]3c3ccc(O)cc3)cc2)[C@]12C(=O)Nc1ccc(I)cc12 | -0.763 | 1.88 (inactive) | 0.191 | 0.0482 | -0.141 | 0.502 | -0.432 | 1.11 | 1.11 | 0.401
C=CCC(OC(C)=O)[C@@H]1[C@@H](N(Cc2ccc(-c3ccccc3)cc2)C(=O)c2ccc(-c3ccccc3)cc2)c2cc(OCCCO)ccc2N1C(=O)Cc1ccc2ccccc2c1 (stereo not given in full) | 0.108 | -0.316 (inactive) | -0.0057 | -0.213 | 0.002 | 0.522 | -0.0155 | 0.621 | 0.156 | -0.288
C=C(/C(=C/C[C@H](OC(C)=O)c1ccccc1OCCO)c1cnc2ccccc2c1)C(C)C | 0.0816 | -0.323 (inactive) | 0.16 | -0.102 | 0.722 | 0.202 | -0.0507 | 0.461 | 0.384 | 0.922
COC(=O)C[C@H]1O[C@]2(C(=O)N(C)c3ccccc32)[C@@H](C)[C@@H]1[Si](C)(C)F | -0.255 | 0.448 (inactive) | -0.0584 | -0.161 | 0.224 | 0.597 | -0.0413 | 1.09 | 0.592 | 0.596
C=C(CCCC)C(=O)CC[C@@H](OC(=O)c1ccccc1-c1ccccc1C(=O)O)c1ccc(OCCO)cc1 | -0.873 | 0.0426 (inactive) | -0.185 | -0.125 | 0.437 | 0.121 | -0.102 | 0.684 | 0.876 | 0.829
CN1C(=O)C2C=CC(C(O)c3ccco3)N(Nc3ccccc3)C2C1=O (stereo not given) | -0.152 | 0.472 (inactive) | 0.0974 | -0.0267 | 0.803 | -0.039 | 0.574 | 0.68 | 0.685 | 0.477
O=C1C2C=CC(C(O)Cc3ccccc3)N(n3cnnc3)C2C(=O)N1Cc1ccccc1 (stereo not given) | 1.03 | -0.188 (inactive) | 0.206 | 0.0248 | 0.449 | 1.14 | 0.75 | 0.646 | -0.748 | 0.779
CCCC[C@@H]1C[C@H]1[C@@H](NC(=O)c1ccco1)c1ccc(-c2ccccc2)cc1 | 0.0697 | 0.572 (inactive) | 0.0155 | 0.0474 | 0.344 | -0.66 | -0.305 | 0.325 | -0.33 | 0.163
COCCOC(=O)N1C(=O)[C@@]2(c3cc(C#Cc4ccc(OC)cc4)ccc31)[C@H](c1ccc(OCCO)cc1)N1[C@H](c3ccccc3)[C@H](c3ccccc3)OC(=O)[C@H]1[C@@H]2C(=O)N1CCN(c2ncccn2)CC1 | -0.701 | -0.799 (inactive) | -0.0311 | -0.102 | 0.357 | 0.977 | 0.182 | 1.33 | 0.575 | 1.11
COc1ccccc1CN1C(=O)c2ccccc2[C@@H](C(=O)NC2CC2)[C@@H]1c1ccc(CO)cc1 | -1.07 | 0.0824 (inactive) | 0.0522 | -0.0449 | 0.602 | 1.05 | 0.849 | 1.31 | 0.837 | 1.14
NCCCCCCNC(=O)[C@@H]1C[C@@H]2C(=O)NCC(=O)N2[C@@H]1c1ccc(O)cc1 | 0.741 | 0.706 (inactive) | -0.232 | -0.124 | 0.4 | 0.738 | 0.0946 | 1.28 | 1.17 | 1.17
NC(=O)NCC#Cc1ccc2c(c1)[C@]1(C(=O)N2)[C@H](c2ccc(O)cc2)N2[C@H](c3ccccc3)[C@H](c3ccccc3)OC(=O)[C@H]2[C@@H]1C(=O)O | 0.43 | 0.619 (inactive) | -0.725 | -0.281 | 0.241 | 0.547 | -0.0085 | -0.0756 | -1.43 | 0.411
CC(=O)NCCCC[C@@H]1NC(=O)[C@H]2C[C@@H](C(=O)NCCCCCCNC(=O)CS)[C@@H](c3ccc(O)cc3)N2C1=O | -1.4 | 0.239 (inactive) | -0.216 | -0.185 | 0.727 | 2.68 | 0.0073 | 0.0719 | -0.205 | -0.366
C=CCOC(=O)[C@H]1[C@@H]2C(=O)O[C@@H](c3ccccc3)[C@@H](c3ccccc3)N2[C@@H](c2ccc(OCCOC(=O)[C@H]3C[C@H]4C(=O)N[C@@H](CCCCNC(C)=O)C(=O)N4[C@H]3c3cccc(OCCO)c3)cc2)[C@]12C(=O)Nc1ccccc12 | -0.168 | 0.93 (inactive) | -0.0026 | -0.114 | 0.392 | 2.16 | 0.168 | 1.25 | 1.31 | 1.15

Structure (SMILES) | composite z-score (Albumin (Bos taurus)) | composite Z-score [1] | composite z-score [2] | composite z-score [3] | composite z-score [4] | composite z-score [5] | composite z-score [6] | composite z-score (Sam68 (KHDRBS1)) | composite z-score [7] | composite z-score [8]
COc1cc(C(O)C2C=CC3C(=O)NC(=O)C3N2Nc2ccccn2)cc(OC)c1OC (stereo not given) | 0.354 | 0.183 (inactive) | -0.108 | 0.0339 | 0.749 | 2.43 | -0.0653 | 0.466 | 0.361 | 0.585
CC1(C)[C@@H]2CC(C(O)C3C=CC4C(=O)N(c5ccccc5)C(=O)C4N3Nc3ccc([N+](=O)[O-])cc3)=C[C@H]1C2 (stereo not given in full) | 0.973 | 0.131 (inactive) | 0.101 | -0.106 | 0.425 | 2.8 | 0.0175 | 1.33 | 0.649 | 1.17
C=CCOC(=O)[C@H]1[C@@H]2C(=O)O[C@@H](c3ccccc3)[C@@H](c3ccccc3)N2[C@@H](c2ccc(OCCOC(=O)[C@@H]3C[C@@H]4C(=O)N[C@@H](CCCCNC(C)=O)C(=O)N4[C@@H]3c3ccc(O)cc3)cc2)[C@]12C(=O)Nc1ccccc12 | -0.729 | 0.282 (inactive) | 0.173 | -0.0291 | 0.638 | 1.94 | 0.21 | 1.3 | 1 | 1.2
COC(=O)[C@H](Cc1ccccc1)N1CC2=C[C@@H](C3CC3)n3c(=O)n(C)c(=O)n3[C@H]2[C@@H]1[C@@H](O)Cc1ccccc1 | 0.503 | 0.133 (inactive) | 0.0562 | -0.115 | 0.298 | 0.653 | 0.0511 | 1.18 | 0.162 | 0.658
C[N+](C)(C)CCCCNC(=O)[C@H]1C[C@H]2C(=O)N3CCC[C@H]3C(=O)N2[C@H]1c1cccc(OCCO)c1 | -1.75 | -0.166 (inactive) | -0.0663 | -0.0942 | 0.73 | 0.647 | 0.815 | -0.531 | 1.3 | -0.303
O=C1C[C@@](C(=O)NC2CC2)(c2ccc([N+](=O)[O-])cc2)[C@@H](c2ccc(CO)cc2I)N1C1CCCCC1 | 0.554 | 0.142 (inactive) | 0.0596 | -0.14 | 0.452 | 1.77 | -0.0328 | 1.29 | 0.397 | 1.04
CC(CO)N1C(=O)[C@@H]2C3C(=O)OCCC/C=C\[C@H]3OC23C=CCN(C(C)(C)C)C(=O)[C@@H]13 (stereo not given in full) | -0.757 | -0.483 (inactive) | -0.103 | -0.167 | 0.872 | 0.295 | 0.198 | -0.0677 | -0.184 | 0.0099
O[C@@H](Cc1ccccc1)[C@H]1C2C=CCCC=C2CN1Cc1cccc(Cl)c1 (stereo not given in full) | 0.478 | 0.0338 (inactive) | 0.361 | 0.0018 | 0.385 | 0.822 | 0.536 | 1.31 | 0.595 | 0.609
CN(C)CCCC[C@@H]1NC(=O)[C@@H]2C[C@H](C(=O)NCCCCCCN)[C@H](c3cccc(OCCO)c3)N2C1=O | 0.839 | 0.938 (inactive) | 1.07 | 0.308 | 0.632 | 3.25 | 0.495 | 1.3 | 0.299 | 1.13
COc1ccc(CCNC(=O)[C@@]2(Sc3ccc(C)cc3)CC(=O)N(C(C)C)[C@@H]2c2ccc(CO)cc2I)cc1 | -0.235 | -0.174 (inactive) | -0.0647 | 0.0118 | 0.304 | 1.04 | 0.648 | 0.0063 | -0.578 | -0.613
O=C(c1ccccc1)N1C(=O)[C@]2(COC(c3ccc(OCCCO)cc3)=N2)Cc2ccccc21 | 0.368 | 3.03 (inactive) | 0.201 | -0.0249 | 0.566 | 3.17 | 0.771 | 1.29 | 0.674 | 1.16
CCCC[C@H]1OB(O)C[C@H]2C1=C(COC)Cn1c(=O)n(-c3ccccc3)c(=O)n12 | 0.0697 | -0.166 (inactive) | -0.0903 | -0.172 | -0.185 | 0.56 | 0.0521 | 0.439 | 0.432 | -0.317
O=C1N(Cc2ccccc2)c2ccccc2[C@@H]2OC(c3ccc(OCCCO)cc3)=N[C@]12CCS(=O)(=O)c1ccccc1 | 0.272 | 1.29 (inactive) | 0.147 | -0.0079 | 0.626 | 2.52 | -0.276 | 0.895 | 0.0187 | 1.14
C=CCC(OC(C)=O)[C@@H]1[C@@H](N(Cc2cc3ccccc3o2)C(=O)c2cccc3ccccc23)c2cc(OCCCO)ccc2N1C(=O)c1ccc(-c2ccccc2)cc1 (stereo not given in full) | 0.236 | -0.418 (inactive) | 0.0779 | -0.113 | -0.0159 | 0.317 | -0.187 | 0.195 | 0.107 | -0.505
Cc1ccc(S[C@]2(C(=O)NCCCN(C)C)CC(=O)N(Cc3cc(C(F)(F)F)cc(C(F)(F)F)c3)[C@@H]2c2ccc(CO)cc2I)cc1 | -0.39 | -0.86 (inactive) | 0.462 | -0.0492 | 0.773 | 0.961 | 0.135 | 0.375 | -0.395 | -1.79
CCOC(=O)C[C@H]1[C@H](OC(=O)c2ccc(C(=O)c3ccccc3)cc2)[C@@H](NC(=O)c2ccc3ccccc3n2)c2cc(OCCCO)ccc2N1C(=O)c1ccccc1 | 0.583 | -0.12 (inactive) | 0.0488 | -0.0646 | 0.249 | 0.994 | 0.545 | 1.29 | -0.322 | 1.12
